Reference: PubChem BioAssay AID1159580 (chemical genetic matrix, 2015)
Screen size: about 5,500 compounds; about 2,000 (36%) were called active. Roughly 18% stayed inconclusive and do not appear here. Cut-off read from the data, not from the text of the source: active = normalized growth mostly below about 0.91 (no sharp cut-off); inconclusive = no clear call, values can overlap the other calls; inactive = mostly above about 0.92. This is one part of the list.

Experiment: chemical genetic growth profiling, strain panel (AID 1159580);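 note: tested at 20 µM; growth read once vehicle control cultures reached saturation at 30 °C; 1 = growth at the plate median or of vehicle wells; lower values mean less growth of the strain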
Conditions: S. cerevisiae deletion strains, growth OD

Measured: normalized growth

CCCCCCCCCCCC1=C(O)C(=O)C=C(O)C1=O
inactive: locus YBR021W, strain FUR4, stronger effect = lower value 0.916 | locus YBR229C, strain ROT2, stronger effect = lower value 1 | locus YDL005C, strain med2, stronger effect = lower value 0.961 | locus YDL040C, strain nat1, stronger effect = lower value 0.95 | locus YDL101C, strain DUN1, stronger effect = lower value 0.994 | locus YDL134C, strain PPH21, stronger effect = lower value 0.956 | locus YDR318W, strain mcm21, stronger effect = lower value 0.955 | locus YDR388W, stronger effect = lower value 0.98 | locus YER016W, strain bim1, stronger effect = lower value 0.944 | locus YER110C, stronger effect = lower value 0.976 | locus YER155C, strain BEM2, stronger effect = lower value 0.925 | locus YER167W, strain BCK2, stronger effect = lower value 0.952 | locus YGL240W, strain doc1, stronger effect = lower value 0.923 | locus YGL248W, strain PDE1, stronger effect = lower value 0.92 | locus YGR252W, strain gcn5, stronger effect = lower value 0.95 | locus YHR079C, strain IRE1 (second series), stronger effect = lower value 0.991 | locus YHR094C, strain hxt1, stronger effect = lower value 0.994 | locus YIL073C, strain SPO22, stronger effect = lower value 0.933 | locus YIR030C, strain dcg1, stronger effect = lower value 0.972 | locus YJL129C, strain trk1, stronger effect = lower value 0.999 | locus YJL134W, strain LCB3, stronger effect = lower value 0.984
active: locus YAL013W, strain DEP1, stronger effect = lower value 0.662 | locus YAL021C, strain ccr4, stronger effect = lower value 0.835 | locus YAL026C, strain drs2, stronger effect = lower value 0.394 | locus YAL030W, strain snc1, stronger effect = lower value 0.889 | locus YBL061C, strain skt5, stronger effect = lower value 0.795 | locus YBR009C, strain hhf1, stronger effect = lower value 0.853 | locus YBR023C, strain chs3, stronger effect = lower value 0.815 | locus YBR171W, strain sec66, stronger effect = lower value 0.853 | locus YBR231C, strain swc5, stronger effect = lower value 0.77 | locus YBR279W, strain paf1, stronger effect = lower value 0.762 | locus YCL011C, strain gbp2, stronger effect = lower value 0.822 | locus YCL016C, strain dcc1, stronger effect = lower value 0.886 | locus YCL029C, strain bik1, stronger effect = lower value 0.89 | locus YCL061C, strain MRC1, stronger effect = lower value 0.628 | locus YCL069W, strain vba3, stronger effect = lower value 0.538 | locus YCR088W, strain abp1, stronger effect = lower value 0.723 | locus YDL035C, strain GPR1, stronger effect = lower value 0.525 | locus YDL074C, strain BRE1, stronger effect = lower value 0.365 | locus YDL185W, strain tfp1, stronger effect = lower value 0.503 | locus YDL192W, strain arf1, stronger effect = lower value 0.834 | locus YDR001C, strain nth1, stronger effect = lower value 0.786 | locus YDR069C, strain doa4, stronger effect = lower value 0.692 | locus YDR101C, strain arx1, stronger effect = lower value 0.871 | locus YDR137W, strain rgp1, stronger effect = lower value 0.81 | locus YDR150W, strain NUM1, stronger effect = lower value 0.673 | locus YDR159W, strain sac3, stronger effect = lower value 0.822 | locus YDR162C, strain NBP2, stronger effect = lower value 0.338 | locus YDR195W, strain ref2 0.853 | locus YDR297W, strain sur2, stronger effect = lower value 0.87 | locus YDR334W, strain swr1, stronger effect = lower value 0.259 | locus YDR335W, strain msn5, stronger effect = lower value 0.599 | locus YDR392W, strain spt3, stronger effect = lower value 0.16 | locus YDR502C, strain sam2, stronger effect = lower value 0.886 | locus YEL003W, strain gim4, stronger effect = lower value 0.851 | locus YEL037C, strain rad23, stronger effect = lower value 0.467 | locus YEL061C, strain CIN8 (second series), stronger effect = lower value 0.493 | locus YEL061C, strain CIN8, stronger effect = lower value 0.665 | locus YER015W, strain faa2, stronger effect = lower value 0.748 | locus YER111C, strain swi4, stronger effect = lower value 0.265 | locus YER155C, strain BEM2 (second series), stronger effect = lower value 0.615 | locus YFR010W, strain ubp6, stronger effect = lower value 0.507 | locus YGL078C, strain dbp3, stronger effect = lower value 0.822 | locus YGL086W, strain mad1, stronger effect = lower value 0.798 | locus YGL167C, strain pmr1, stronger effect = lower value 0.882 | locus YGL173C, strain kem1, stronger effect = lower value 0.703 | locus YGL227W, strain vid30, stronger effect = lower value 0.909 | locus YGL253W, strain hxk2, stronger effect = lower value 0.359 | locus YGR078C, strain PAC10, stronger effect = lower value 0.684 | locus YGR135W, strain pre9, stronger effect = lower value 0.888 | locus YHR013C, strain ard1, stronger effect = lower value 0.743 | locus YHR027C, strain rpn1, stronger effect = lower value 0.605 | locus YHR030C, strain SLT2, stronger effect = lower value 0.596 | locus YHR129C, strain ARP1, stronger effect = lower value 0.67 | locus YHR142W, strain chs7, stronger effect = lower value 0.274 | locus YHR200W, strain rpn10, stronger effect = lower value 0.89 | locus YIL066C, strain RNR3, stronger effect = lower value 0.856 | locus YIL125W, strain kgd1, stronger effect = lower value 0.623 | locus YJL092W, strain hpr5, stronger effect = lower value 0.684 | locus YJL095W, strain BCK1 (second series), stronger effect = lower value 0.88 | locus YJL095W, strain BCK1, stronger effect = lower value 0.68 | locus YJL115W, strain asf1, stronger effect = lower value 0.72 | locus YJL154C, strain vps35, stronger effect = lower value 0.521 | locus YJL164C, strain tpk1, stronger effect = lower value 0.83 | locus YJL166W, strain qcr8, stronger effect = lower value 0.792
